Source: PubChem BioAssay (EPA / NIEHS)
Where “and” joins values, the source holds several entries; their conditions need not be identical. Equal values may be shown once. The source holds several records for some structures; these can differ, active in one and inactive in another. Calls of active or inactive are those of the source. How the source made its calls: active means hit-call score of the fitted dose curve at least 0.9, where 1 is the maximum; inactive means score below 0.9.

Tests used:
[1] = read-out: serum amyloid A (SAA), SAA1 (gene 6288); assay: BSK_CASM3C_SAA: BioMAP Diversity Plus: CASM3C Assay for serum amyloid A (SAA) Biomarker Activity (AID 2283049); details: primary human coronary artery smooth muscle cells; actives raise or lower the signal;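 further: SAA protein level quantified by ELISA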
[2] = BSK_CASM3C_SRB: Viability Assessment in the BioMAP Diversity Plus: CASM3C Assay (AID 2283050); details: primary human coronary artery smooth muscle cells
[3] = read-out: Thrombomodulin, THBD (gene 7056); assay: BSK_CASM3C_Thrombomodulin: BioMAP Diversity Plus: CASM3C Assay for Thrombomodulin Biomarker Activity (AID 2283051); details: primary human coronary artery smooth muscle cells; actives raise or lower the signal;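 further: thrombomodulin protein level measured by ELISA 24 h after dosing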
[4] = read-out: Tissue Factor, F3 (gene 2152); assay: BSK_CASM3C_TissueFactor: BioMAP Diversity Plus: CASM3C Assay for Tissue Factor Biomarker Activity (AID 2283052); details: primary human coronary artery smooth muscle cells; actives raise or lower the signal;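 further: cell surface tissue factor protein level read by ELISA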
[5] = read-out: Interferon-gamma inducible Protein 10 (IP10), CXCL10 (gene 3627); assay: BSK_hDFCGF_IP10: BioMAP Diversity Plus: hDFCGF Assay for Interferon-gamma inducible Protein 10 (IP10) Biomarker Activity (AID 2283053); details: primary human foreskin fibroblasts; actives raise or lower the signal
Method in brief: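 Human foreskin fibroblast primary cells (hDFCGF system) were dosed with chemical and assayed at 24 h; IP-10 measured by ELISA. Activity fitted bidirectionally relative to DMSO negative control as baseline.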

[6] = read-out: Urokinase-type plasminogen activator receptor (uPAR), PLAUR (gene 5329); assay: BSK_CASM3C_uPAR: BioMAP Diversity Plus: CASM3C Assay for Urokinase-type plasminogen activator receptor (uPAR) Biomarker Activity (AID 2283054); details: primary human coronary artery smooth muscle cells; actives raise or lower the signal;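 further: cell-surface uPAR protein level quantified by ELISA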
[7] = read-out: Vascular cell adhesion molecule 1 (VCAM1), VCAM1 (gene 7412); assay: BSK_CASM3C_VCAM1: BioMAP Diversity Plus: CASM3C Assay for Vascular cell adhesion molecule 1 (VCAM1) Biomarker Activity (AID 2283055); details: primary human coronary artery smooth muscle cells; actives raise or lower the signal;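 further: VCAM-1 protein level quantified by ELISA on the cells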
[8] = read-out: Collagen III, COL3A1 (gene 1281); assay: BSK_hDFCGF_CollagenIII: BioMAP Diversity Plus: hDFCGF Assay for Collagen III Biomarker Activity (AID 2283056); details: primary human foreskin fibroblasts; actives raise or lower the signal
Method in brief: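 Human foreskin fibroblast primary cultures sampled 24 h after dosing; Collagen III quantified by ELISA. Signal fitted bidirectionally against DMSO baseline.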

[9] = read-out: Epidermal growth factor receptor (EGFR), EGFR (gene 1956); assay: BSK_hDFCGF_EGFR: BioMAP Diversity Plus: hDFCGF Assay for Epidermal growth factor receptor (EGFR) Biomarker Activity (AID 2283057); details: primary human foreskin fibroblasts; actives raise or lower the signal
Method in brief: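 Primary human foreskin fibroblasts were exposed to compound for 24 h, after which cell-surface EGFR was quantified by ELISA. Activity was fitted bidirectionally against the DMSO negative control as baseline.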

[10] = read-out: Interleukin-8 (IL8), CXCL8 (gene 3576); assay: BSK_hDFCGF_IL8: BioMAP Diversity Plus: hDFCGF Assay for Interleukin-8 (IL8) Biomarker Activity (AID 2283058); details: primary human foreskin fibroblasts; actives raise or lower the signal
Method in brief: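 Primary human foreskin fibroblasts (hDFCGF system) dosed with chemical; IL-8 measured by ELISA 24 hours later. Bidirectional curve fitting relative to DMSO baseline; cytotoxicity tracked in parallel cultures by SRB total protein staining.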

[11] = BSK_hDFCGF_Proliferation: Cell Proliferation Assessment in the BioMAP Diversity Plus: hDFCGF Assay (AID 2283059); details: primary human foreskin fibroblasts;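 further: curves fitted for both rise and fall of signal versus DMSO baseline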
Method in brief: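 Sub-confluent human foreskin fibroblast cultures receive test chemical […]. Relative cell number is quantified by sulforhodamine B staining (0.1%, after 10% TCA fixation) at 560 nm, with bidirectional fitting referenced to DMSO.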

[12] = read-out: Macrophage colony-stimulating factor (MCSF), CSF1 (gene 1435); assay: BSK_hDFCGF_MCSF: BioMAP Diversity Plus: hDFCGF Assay for Macrophage colony-stimulating factor (MCSF) Biomarker Activity (AID 2283060); details: primary human foreskin fibroblasts; actives raise or lower the signal
Method in brief: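 Human foreskin fibroblast primary cultures; M-CSF measured by ELISA 24 hours after chemical dosing. Bidirectional fitting relative to DMSO, with overt cytotoxicity tracked by parallel SRB total-protein staining (0.1% SRB, 10% TCA fixation, 560 nm).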

[13] = BSK_hDFCGF_SRB: Viability Assessment in the BioMAP Diversity Plus: hDFCGF Assay (AID 2283061); details: primary human foreskin fibroblasts;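 further: cells exposed to compound for 24 h before the read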
Method in brief: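 Human foreskin fibroblasts in 96-well plates were treated 24 h. Total protein was measured by 0.1% SRB staining after 10% TCA fixation, read at 560 nm. Data were fitted bidirectionally against DMSO.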

[14] = read-out: TIMP metallopeptidase inhibitor 1 (TIMP1), TIMP1 (gene 7076); assay: BSK_hDFCGF_TIMP1: BioMAP Diversity Plus: hDFCGF Assay for TIMP metallopeptidase inhibitor 1 (TIMP1) Biomarker Activity (AID 2283062); details: primary human foreskin fibroblasts; actives raise or lower the signal
Method in brief: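 Human foreskin fibroblast primary cultures dosed for 24 h; secreted/surface TIMP-1 quantified by ELISA. Bidirectional curve fitting against DMSO baseline; cytotoxicity tracked in parallel cultures by SRB total-protein staining.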

[15] = read-out: Monokine induced gamma interferon (MIG), CXCL9 (gene 4283); assay: BSK_hDFCGF_MIG: BioMAP Diversity Plus: hDFCGF Assay for Monokine induced gamma interferon (MIG) Biomarker Activity (AID 2283063); details: primary human foreskin fibroblasts; actives raise or lower the signal
Method in brief: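 MIG/CXCL9 measured by ELISA 24 h after dosing primary human skin fibroblasts. Activity fitted in both directions against DMSO controls. Cytotoxicity was checked in parallel cultures by SRB staining read at 560 nm.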

[16] = read-out: Matrix Metallopeptidase 1 (MMP1), MMP1 (gene 4312); assay: BSK_hDFCGF_MMP1: BioMAP Diversity Plus: hDFCGF Assay for Matrix Metallopeptidase 1 (MMP1) Biomarker Activity (AID 2283064); details: primary human foreskin fibroblasts; actives raise or lower the signal
Method in brief: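 Primary human foreskin fibroblasts exposed to chemicals for 24 h; MMP1 measured by ELISA. Cytotoxicity tracked by SRB staining in parallel cultures; bidirectional fit relative to DMSO.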

[17] = read-out: Vascular cell adhesion molecule 1 (VCAM1), VCAM1 (gene 7412); assay: BSK_hDFCGF_VCAM1: BioMAP Diversity Plus: hDFCGF Assay for Vascular cell adhesion molecule 1 (VCAM1) Biomarker Activity (AID 2283065); details: primary human foreskin fibroblasts; actives raise or lower the signal;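 on AC50: VCAM-1 protein level quantified by ELISA after 24 h chemical exposure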
Method in brief: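 Human foreskin fibroblast primary cells dosed with chemical, VCAM-1 measured by ELISA at 24 h. Bidirectional curve fitting relative to DMSO as negative control/baseline.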

[18] = read-out: Plasminogen activator inhibitor-1 (PAI1), SERPINE1 (gene 5054); assay: BSK_hDFCGF_PAI1: BioMAP Diversity Plus: hDFCGF Assay for Plasminogen activator inhibitor-1 (PAI1) Biomarker Activity (AID 2283066); details: primary human foreskin fibroblasts; actives raise or lower the signal
Method in brief: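 Human foreskin fibroblasts in the hDFCGF system were dosed with compound for 24 h; PAI-1 was quantified by ELISA. Bidirectional curve fitting used DMSO as negative control and baseline.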

[19] = read-out: Intercellular Adhesion Molecule 1 (ICAM1), ICAM1 (gene 3383); assay: BSK_KF3CT_ICAM1: BioMAP Diversity Plus: KF3CT Assay for Intercellular Adhesion Molecule 1 (ICAM1) Biomarker Activity (AID 2283067); details: primary human keratinocytes with fibroblasts; actives raise or lower the signal
Method in brief: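 Human keratinocyte–foreskin fibroblast co-culture was treated for 24 h. Cell-surface ICAM-1 was quantified by ELISA, fitted bidirectionally relative to DMSO. Cytotoxicity was checked in parallel cultures by SRB total-protein staining.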

[20] = read-out: Interferon-gamma inducible Protein 10 (IP10), CXCL10 (gene 3627); assay: BSK_KF3CT_IP10: BioMAP Diversity Plus: KF3CT Assay for Interferon-gamma inducible Protein 10 (IP10) Biomarker Activity (AID 2283068); details: primary human keratinocytes with fibroblasts; actives raise or lower the signal
Method in brief: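 ELISA read-out of IP-10 after 24 h chemical dosing of human skin primary co-culture (keratinocytes, foreskin fibroblasts). Gain or loss of signal relative to DMSO, bidirectional curve fit.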

Measured: AC50

CCOP(=S)(OCC)Oc1cc(C)nc(C(C)C)n1
inactive: all assays above

O=C(O)c1cc(Oc2ccc(C(F)(F)F)cc2Cl)ccc1[N+](=O)[O-]
inactive: all assays above

COc1ccc(C(=CC(=O)N2CCOCC2)c2ccc(Cl)cc2)cc1OC
active: [7] 7.56 µM | [18] 7.96 µM
inactive: all other assays above

CSC1=N[C@@](C)(c2ccccc2)C(=O)N1Nc1ccccc1
active: [8] 25 µM | [11] 23.3 µM
inactive: all other assays above

O=[N+]([O-])c1cc(C(F)(F)F)c(Cl)c([N+](=O)[O-])c1Nc1ncc(C(F)(F)F)cc1Cl
inactive: [3] | [4] | [14]
active: [1] 3.5 µM and 6.78 µM | [2] 2.04 µM and 5.51 µM | [4] 5.69 µM | [5] 2.13 µM and 7.1 µM | [6] 3.29 µM and 5.5 µM | [7] 2.86 µM and 7.2 µM | [8] 1.83 µM and 11.7 µM | [9] 1.92 µM and 5.48 µM | [10] 2.78 µM and 11.7 µM | [11] 546 nM and 1.8 µM | [12] 1.17 µM and 6.88 µM | [13] 810 nM and 9.49 µM | [14] 1.12 µM | [15] 1.32 µM and 8.98 µM | [16] 1.59 µM and 10.6 µM | [17] 954 nM and 7.64 µM | [18] 859 nM and 9.54 µM | [19] 1.15 µM and 9.82 µM | [20] 7.9 µM

FC(F)C(F)(F)OCC(Cn1cncn1)c1ccc(Cl)cc1Cl (configuration not stated)
active: [5] 27.8 µM | [11] 5.24 µM | [12] 23.4 µM | [18] 19.4 µM
inactive: all other assays above
